# Data from PubChem BioAssay (Tox21).
# Records with an inconclusive call do not appear. Entries that show only a call come without a potency. Some structures have more than one record in an assay (separate samples or runs), and their calls can disagree. Calls of active or inactive are those of the source. The call rests on the fitted dose curve; in most records, active means well fitted curve in the direction sought with a large enough effect in the repeat runs; inconclusive means weak or mixed curves; inactive means no such curve, though single readings can be large; an effect the other way counts as inactive or inconclusive.
# What was measured:
# [1] = Human pregnane X receptor (PXR) small molecule agonists, qHTS cell viability counter screen (AID 1346977); further: nearly all actives have a fitted effect of over 50% in size
# In short: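 Same-well viability read: CellTiter-Fluor added after 23 hr compound exposure, fluorescence measured 1 hr later. Cells were PXR-Luc HepG2 seeded at 2,000/well in 5% charcoal-stripped FBS medium, rested 5 hr before dosing at 37 C.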
# [2] = Caspase-3/7 induction in HepG2 cells by small molecules, qHTS assay (AID 1346978); further: nearly all actives have a fitted effect of over 15% in size
# In short: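 Wild-type HepG2 cells (2,000/well) were settled 5 h at 37 C, 5% CO2, then exposed to compounds in DMSO for 17 h. Caspase-3/7 activity was read by luminescence 30 min after adding Caspase-Glo 3/7 reagent at room temperature.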
# [3] = Caspase-3/7 induction in CHO-K1 cells by small molecules, qHTS cell viability counter screen (AID 1346979); further: nearly all actives have a fitted effect of over 35% in size; further: potency means the concentration at half of the fitted maximal effect
# In short: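 Cytotoxicity counter screen: CellTiter-Fluor added to compound-treated wild-type CHO-K1 cells at 16 h (37C, 5% CO2), fluorescence measured 1 h later; same wells as caspase-3/7 measurement.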
# [4] = Caspase-3/7 induction in CHO-K1 cells by small molecules, qHTS assay (AID 1346980); further: nearly all actives have a fitted effect of over 15% in size
# In short: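 Wild-type cells were seeded at 1,500 per well and settled 5 hr at 37 C, 5% CO2, then exposed to DMSO-dissolved compounds for 17 hr. Caspase-Glo 3/7 reagent was added, and luminescence was read after 30min at room temperature.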
# [5] = Caspase-3/7 induction in HepG2 cells by small molecules, qHTS cell viability counter screen (AID 1346981); further: series mostly up to about 92 µM; nearly all actives have a fitted effect of over 30% in size
# In short: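 Counter screen for cytotoxicity: HepG2 exposed 16 hr to compounds, then CellTiter-Fluor viability signal (fluorescence, 1 hr reagent incubation).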
# [6] = biological target: Nuclear receptor subfamily 1 group I member 2 (Homo sapiens) (UniProt O75469); test: Human pregnane X receptor (PXR) small molecule agonists, qHTS assay (AID 1346982); further: nearly all actives have a fitted effect of over 35% in size
# In short: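 Luminescence (ONE-Glo, 30 min RT) after 24 hr compound exposure of PXR-Luc HepG2 cells; cells rested 5 hr post-plating in 5% charcoal-stripped FBS medium.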
# [7] = biological target: Nuclear receptor subfamily 1 group I member 2 (Rattus norvegicus) (UniProt Q9R1A7); test: Rat pregnane X receptor (rPXR) activation by small molecules, qHTS assay (AID 1346983); settings: rPXR luciferase reporter cells, One-Glo luminescence, 24 h; max activation: stronger effect = higher value; further: nearly all actives have a fitted effect of over 20% in size; further: potency means the concentration at half of the fitted maximal effect
# In short: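 Cell-based rPXR luciferase reporter assay, 2,000 cells per well, rested 5hr at 37 C before compound addition in DMSO, then 24 hr at 37 C. One-Glo reagent was added and luminescence read after 30 min at room temperature.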
# [8] = biological target: Nuclear receptor subfamily 1 group I member 2 (Homo sapiens) (UniProt O75469); test: CYP3A4 induction through human pregnane X receptor (PXR) by small molecules, qHTS assay (AID 1346984); further: nearly all actives have a fitted effect of over 40% in size
# In short: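 DPX-2 reporter cells; 24h cpd, 37C; Luciferin-IPA 3uM final x3h; One-Glo 30 min RT; lumi read.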
# [9] = biological target: Nuclear receptor subfamily 1 group I member 2 (Homo sapiens) (UniProt O75469); test: Human pregnane X receptor (PXR) activation by small molecules, qHTS assay (AID 1346985); further: nearly all actives have a fitted effect of over 40% in size
# In short: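 DPX-2 cells (HepG2 co-transfected with a PXR response element and a CYP3A4-promoter luciferase construct) were seeded at 2,000 per well, rested 5 hr at 37C, then exposed to DMSO-dissolved compounds for 24 hr. Activation was read as luciferase luminescence.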
# [10] = biological target: Cytochrome P450 2D6 (Homo sapiens) (UniProt P10635); test: Cytochrome P450 Family 2 Subfamily D Member 6 (CYP2D6) small molecule antagonists: luciferase reporter qHTS assay (AID 1671196); further: nearly all actives have a fitted effect of over 50% in size; further: potency means the concentration at half of the fitted maximal effect
# In short: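 Inhibition of CYP2D6 was gauged by loss of luminescence, since light produced tracks the luciferin generated from a proluciferin substrate. A 10 min room-temperature preincubation preceded 1 h NADPH-supported turnover.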
# Nuclear receptor subfamily 1 group I member 2 (Homo sapiens), sequence (O75469 whole entry, looked up): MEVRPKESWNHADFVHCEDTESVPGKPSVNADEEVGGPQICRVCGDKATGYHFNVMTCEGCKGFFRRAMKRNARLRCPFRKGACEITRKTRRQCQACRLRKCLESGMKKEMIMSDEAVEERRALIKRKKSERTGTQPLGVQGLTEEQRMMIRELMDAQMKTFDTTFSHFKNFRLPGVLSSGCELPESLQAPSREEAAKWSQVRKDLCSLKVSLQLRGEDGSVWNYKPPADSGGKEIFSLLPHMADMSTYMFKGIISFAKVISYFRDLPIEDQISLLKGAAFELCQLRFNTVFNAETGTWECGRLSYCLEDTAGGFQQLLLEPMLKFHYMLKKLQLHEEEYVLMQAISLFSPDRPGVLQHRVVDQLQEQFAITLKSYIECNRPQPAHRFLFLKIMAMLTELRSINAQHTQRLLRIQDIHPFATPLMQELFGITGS
# Nuclear receptor subfamily 1 group I member 2 (Rattus norvegicus), sequence (Q9R1A7 whole entry, looked up): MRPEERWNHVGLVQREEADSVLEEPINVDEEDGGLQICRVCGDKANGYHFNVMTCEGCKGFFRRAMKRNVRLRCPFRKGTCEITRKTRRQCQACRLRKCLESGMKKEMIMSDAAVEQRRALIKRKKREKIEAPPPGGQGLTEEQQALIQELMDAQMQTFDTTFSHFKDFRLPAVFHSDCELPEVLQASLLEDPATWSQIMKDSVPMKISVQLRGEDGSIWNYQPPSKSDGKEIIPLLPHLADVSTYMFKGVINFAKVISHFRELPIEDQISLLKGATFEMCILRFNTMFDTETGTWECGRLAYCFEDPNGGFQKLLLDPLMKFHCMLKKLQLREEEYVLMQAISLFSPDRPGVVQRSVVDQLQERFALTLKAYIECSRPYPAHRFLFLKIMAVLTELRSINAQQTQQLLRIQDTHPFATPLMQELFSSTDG
# Cytochrome P450 2D6 (Homo sapiens), sequence (P10635 whole entry, looked up): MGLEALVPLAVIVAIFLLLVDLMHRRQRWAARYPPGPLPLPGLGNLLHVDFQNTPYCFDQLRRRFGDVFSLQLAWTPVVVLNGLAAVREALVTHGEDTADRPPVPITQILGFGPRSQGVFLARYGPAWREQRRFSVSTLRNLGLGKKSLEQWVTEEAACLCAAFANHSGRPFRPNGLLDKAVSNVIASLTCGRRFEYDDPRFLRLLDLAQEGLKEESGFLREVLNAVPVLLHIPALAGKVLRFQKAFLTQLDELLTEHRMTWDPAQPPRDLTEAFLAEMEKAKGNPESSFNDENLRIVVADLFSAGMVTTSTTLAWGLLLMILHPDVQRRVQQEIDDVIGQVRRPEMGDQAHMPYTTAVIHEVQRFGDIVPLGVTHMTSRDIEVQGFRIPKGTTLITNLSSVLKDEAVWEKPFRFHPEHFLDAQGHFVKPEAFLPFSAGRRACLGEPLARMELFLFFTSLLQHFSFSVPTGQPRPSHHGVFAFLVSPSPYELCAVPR
SMILES,Potency [1],Potency [2],Potency [3],Potency [4],Potency [5],Potency [6],max activation [7],Potency [8],Potency [9],Potency [10],Potency [7]
Cc1ccc(S(=O)(=O)NCl)cc1,inactive,inactive,inactive,inactive,inactive,inactive,4.18% (inactive),inactive,inactive,inactive,–
CCCCCC1C(=O)CCC1CC(=O)OC (centres undefined),inactive,inactive,inactive,inactive,inactive,inactive,–,–,–,inactive,–
c1ccc2cc3ccccc3cc2c1,inactive,inactive,inactive,inactive,inactive,–,–,–,–,inactive,–
Cc1ccc(/C(=C\CN2CCCC2)c2ccccn2)cc1,–,inactive,inactive,inactive,inactive,inactive,-1.02% (inactive),inactive,inactive,–,–
C/C=C/C(=O)N(CC)c1ccccc1C,inactive,inactive,inactive,inactive,–,inactive,-1.94% (inactive),inactive,–,inactive,–
C=C[Si](OCCOC)(OCCOC)OCCOC,inactive,inactive,inactive,inactive,–,inactive,–,–,–,28.4 µM (active) and inactive,–
C=CN1CCCC1=O,inactive,inactive,inactive,inactive,–,–,–,–,–,inactive,–
NCCOCCO,inactive,inactive,inactive,inactive,–,inactive,–,–,–,inactive,–
C=C1C[C@H]2[C@@H]3C=C(C)C4=CC(=O)CC[C@]4(C)[C@H]3CC[C@]2(C)[C@@]1(OC(C)=O)C(C)=O,inactive,inactive,–,inactive,–,–,–,inactive,inactive,inactive,–
CC(=O)OC(C)C,inactive,inactive,inactive,inactive,inactive,–,–,–,–,inactive,–
C=CC(=O)OCCCC,inactive,inactive,inactive,inactive,–,inactive,–,–,–,inactive,–
NCCS(=O)(=O)O,–,inactive,28.4 µM (active) and inactive,inactive,–,–,–,–,–,–,–
C=C[C@@]1(C)CC(=O)[C@]2(O)[C@@]3(C)[C@@H](O)CCC(C)(C)[C@@H]3[C@H](O)[C@H](OC(C)=O)[C@@]2(C)O1,inactive,inactive,68.6 µM (active),inactive,–,–,–,–,–,63.3 µM (active) and inactive,5.01 µM (active)
CC(C)=CCO,inactive,inactive,inactive,inactive,–,–,–,–,–,inactive,–
Cc1ccc(C(C)(C)C)cc1,inactive,inactive,inactive,inactive,–,inactive,–,–,–,inactive,–
